Among the data in PubChem BioAssay (NCI) are growth values, retold here.

About 83,000 compounds went through this panel and 20% of them were active in at least one assay; those are over-represented in the sample as a whole.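 Compound tested at a single concentration for 48 hours in 96-well plates; a percent growth value below 10 was scored as active.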 Values without a mark were called inactive. Calls of active or inactive are those of the source.

The first assay relates to PC-3 prostate. As to the kind of experiment: NCI-60 one-dose screen, 48 h (100 = growth as untreated, 0 = no growth, -100 = all killed). As to conditions: 10 µM unless noted.
Consider `O=C1Nc2ccc(Cl)cc2/C1=C/c1cccs1`, for which the growth was 93.4%.

As for `CCOc1cc(/C=C/C(=O)C(C(=O)/C=C/c2ccc(OC(=O)CNc3nc4ccccc4[nH]3)c(OCC)c2)C(=O)CNc2nc3ccccc3[nH]2)ccc1OC(=O)CNc1nc2ccccc2[nH]1`, the growth was 3.12% (active). Take `NS(=O)(=O)N(c1cc(C(F)(F)F)cc(C(F)(F)F)c1)C1CCN(Cc2ccc(C(F)(F)F)cc2)CC1`: the growth is 26%. Regarding `CCCCCCCSc1ncnc2[nH]ncc12`, the growth was 78.8%.

As for `COc1cccc(C2=NN(C(C)=O)C(c3cc(OC)c(OC)c(OC)c3)C2)c1` (centres undefined), the growth was 16.9%.

Regarding `COc1c(O)cc2c(c1CC=C(C)C)OC(=O)c1c(cc(O)c(CC=C(C)C)c1O)O2`, the growth is 24.5%. Turning to `O=CN1N=C(c2ccc(Nc3ccnc4cc(Cl)ccc34)cc2)CC1c1ccc(Cl)cc1` (centres undefined), the growth was 32.3%. Turning to `CCOC1Oc2ccccc2C(=O)/C1=N/c1nccs1` (centres undefined), the growth is 67.8%. Turning to `NC(=O)NC1(C(=O)O)CCCC1`, the growth is 100%.

For `O=c1ccn(C2CC=C(CO)O2)c(=O)[nH]1` (centres undefined), the growth was 85.9%. Turning to `CC1CN(/N=C/c2ccc([N+](=O)[O-])o2)C(=N)O1` (centres undefined), the growth is 89.5%.

As to `N/C(=N\c1nc2ccccc2s1)NC(=O)Nc1ccccc1Cl`, the growth is 27.8%. On to `Nc1nc(Nc2ccccc2SSc2ccccc2Nc2nc(N)nc(-c3cccc(Cl)c3)n2)nc(-c2cccc(Cl)c2)n1`, for which the growth is 83.9%. Consider `CCCCCCCCCCCCC1CCCC(C)C1` (centres undefined), for which the growth was 88.8%. Consider `COc1ccc(-n2cnc3cc(C(=O)N4CCCCC4)ccc32)cc1`, for which the growth is 94.6%. Still for that read-out and setting: with `COc1cc(C(=O)c2cc3c(cc2C)OCO3)cc(OC)c1OC` the figure was 18.1%; with `NC(=N\N=C/Cc1ccccc1)/C(N)=N\N=C\Cc1ccccc1`, 101%; with `CCSc1nc(-c2cccs2)n2nc(-c3ccco3)cc2n1`, 99%. The same measure, in the same setting: with `COc1ccc2c(c1)[n+](=O)c(C(=O)/C=C/c1cc(OC)c(OC)c(OC)c1)c(C)n2[O-]` the figure was 59.9%. With `O=C(CNC(=O)c1cccc2ccccc12)Nc1ccccc1Oc1cccc(O)c1`, the growth was 28.1% [5 µM]. In the case of `CN1C(=O)C(C2=NN(C=O)C(c3ccc(F)cc3)C2)C(=O)N(C)C1=O` (centres undefined), the growth was 78.7%. On the same count and under the same terms, next, `Cc1ncc(C(=O)Nc2ccc(CN3CCN(C)CC3)c(C(F)(F)F)c2)cc1C#Cc1cncc2ncccc12`: 90.6%.

Take `O=C1C=CC(=O)N1c1ccccc1N1C(=O)C=CC1=O`: the growth is 97.5%. `N#Cc1c(-c2ccccc2)cc(-c2ccccc2)n(CCCCCCC(=O)O)c1=O`: the growth was 105%. On the same count and under the same terms, next, `COc1ccc(C2CC(c3ccc4c(c3)OCO4)=NN2C=O)cc1` (centres undefined): 93.4%; `O=C(O)C1CCN(S(=O)(=O)c2ccc(-c3ccccc3)cc2)CC1`: 80.9%; `CC[C@@H](C)/C=C(C)/C=C/C(=O)c1c(O)c(-c2ccc(O)cc2)cn(OC2CC(=O)CCC(C)OC(=O)CC2O)c1=O` (some centres undefined): 34%. In the case of `CCCCCCCCN(CCO)CCCCCCCC`, the growth was 99.3%. For the compound `CN(C)CCCNc1nn2c(=O)c3ccccc3nc2c2ccccc12`, the growth is 62.1%. Turning to `Nc1c(C(=O)Nc2cccc(Cl)c2)sc2nc3c(cc12)C(O)CCC3` (centres undefined), the growth was 28.5%. Take `N#CC1c2ccccc2C=CN1C(=O)N(c1ccccc1)c1ccccc1` (centres undefined): the growth is 60%.

Consider `C=C1CCC2C3(C)COC(c4ccccc4)OC3CCC2(C)C1C/C=C1/C(=O)OCC1OC(C)=O` (centres undefined), for which the growth was 78.5%. As for `O=C1CNc2cc(Cl)ccc2N1`, the growth is 104%. As for `COCCOCCOCCOCCOc1ccc2c(c1)C(=O)c1nc3ncccc3c(=O)n1-2`, the growth is -8.58% (active).

In a further assay the test system is SK-MEL-5 melanoma. The description is as above. As to conditions: 10 µM unless noted.
Take `O=C1Nc2ccc(Cl)cc2/C1=C/c1cccs1`: the growth is 85.7%. Same read-out and setting: next, `CCOc1cc(/C=C/C(=O)C(C(=O)/C=C/c2ccc(OC(=O)CNc3nc4ccccc4[nH]3)c(OCC)c2)C(=O)CNc2nc3ccccc3[nH]2)ccc1OC(=O)CNc1nc2ccccc2[nH]1`: -86.6% (active).

For `NS(=O)(=O)N(c1cc(C(F)(F)F)cc(C(F)(F)F)c1)C1CCN(Cc2ccc(C(F)(F)F)cc2)CC1`, the growth is 38.2%. The same measure, in the same setting: next, `CCCCCCCSc1ncnc2[nH]ncc12`: 92.4%; `CO[C@H]1/C=C/O[C@@]2(C)Oc3c(C)c(O)c4c(O)c(c(/C=N/N5C(C)CN(Cc6ccc(C#N)cc6)CC5C)c(O)c4c3C2=O)NC(=O)/C(C)=C\C=C\[C@H](C)[C@H](O)[C@@H](C)[C@@H](O)[C@@H](C)[C@H](OC(C)=O)[C@@H]1C` (some centres undefined): 5.17% (active). For `COc1c(O)cc2c(c1CC=C(C)C)OC(=O)c1c(cc(O)c(CC=C(C)C)c1O)O2`, the growth was 40.8%. For the compound `O=CN1N=C(c2ccc(Nc3ccnc4cc(Cl)ccc34)cc2)CC1c1ccc(Cl)cc1` (centres undefined), the growth was -27.4% (active). Turning to `CCOC1Oc2ccccc2C(=O)/C1=N/c1nccs1` (centres undefined), the growth is 101%. As to `NC(=O)NC1(C(=O)O)CCCC1`, the growth was 111%. For `O=c1ccn(C2CC=C(CO)O2)c(=O)[nH]1` (centres undefined), the growth was 90%. Take `CC1CN(/N=C/c2ccc([N+](=O)[O-])o2)C(=N)O1` (centres undefined): the growth was 93.4%. Still for that read-out and setting: with `N/C(=N\c1nc2ccccc2s1)NC(=O)Nc1ccccc1Cl` the figure was 23.8%; with `O=Cc1ccccc1C(=O)O`, 101%.

For `CCCCCCCCCCCCC1CCCC(C)C1` (centres undefined), the growth is 101%.

Consider `COc1ccc(-n2cnc3cc(C(=O)N4CCCCC4)ccc32)cc1`, for which the growth is 102%. In the case of `COc1ccc2nc(N/N=C(\C)c3ccccn3)cc(C)c2c1`, the growth is -86.2% (active).

`COc1cc(C(=O)c2cc3c(cc2C)OCO3)cc(OC)c1OC`: the growth was 0.803% (active). As to `CCSc1nc(-c2cccs2)n2nc(-c3ccco3)cc2n1`, the growth was 86.5%.

On to `COc1ccc2c(c1)[n+](=O)c(C(=O)/C=C/c1cc(OC)c(OC)c(OC)c1)c(C)n2[O-]`, for which the growth is 50.8%. Take `O=C(CNC(=O)c1cccc2ccccc12)Nc1ccccc1Oc1cccc(O)c1`: the growth is 26.4% [5 µM].

In the case of `CN1C(=O)C(C2=NN(C=O)C(c3ccc(F)cc3)C2)C(=O)N(C)C1=O` (centres undefined), the growth is 102%. For the compound `Cc1ncc(C(=O)Nc2ccc(CN3CCN(C)CC3)c(C(F)(F)F)c2)cc1C#Cc1cncc2ncccc12`, the growth is 37.5%.

For the compound `O=C1C=CC(=O)N1c1ccccc1N1C(=O)C=CC1=O`, the growth is 106%.

In the case of `N#Cc1c(-c2ccccc2)cc(-c2ccccc2)n(CCCCCCC(=O)O)c1=O`, the growth is 99.8%. On the same count and under the same terms, next, `COc1ccc(C2CC(c3ccc4c(c3)OCO4)=NN2C=O)cc1` (centres undefined): 95.9%. `O=C(O)C1CCN(S(=O)(=O)c2ccc(-c3ccccc3)cc2)CC1`: the growth is 108%.

For `CC[C@@H](C)/C=C(C)/C=C/C(=O)c1c(O)c(-c2ccc(O)cc2)cn(OC2CC(=O)CCC(C)OC(=O)CC2O)c1=O` (some centres undefined), the growth was -22.7% (active). Regarding `CCCCCCCCN(CCO)CCCCCCCC`, the growth was 98.5%. Turning to `O=C(Nc1ccc2c(c1)C(=O)c1ccccc1-2)c1ccccc1`, the growth is 97.9%.

Consider `CN(C)CCCNc1nn2c(=O)c3ccccc3nc2c2ccccc12`, for which the growth was 52.6%. As for `CCN(CC)CCNCC(=O)Oc1ccc(/C=C/C(=O)CC(=O)/C=C/c2ccc(OC(=O)CNCCN(CC)CC)c(OC)c2)cc1OC`, the growth was -13.7% (active).

Regarding `Nc1c(C(=O)Nc2cccc(Cl)c2)sc2nc3c(cc12)C(O)CCC3` (centres undefined), the growth is 28.7%. On the same count and under the same terms, with `C=C1CCC2C3(C)COC(c4ccccc4)OC3CCC2(C)C1C/C=C1/C(=O)OCC1OC(C)=O` (centres undefined) the figure was 60.7%; with `O=C1CNc2cc(Cl)ccc2N1`, 99.9%; with `COCCOCCOCCOCCOc1ccc2c(c1)C(=O)c1nc3ncccc3c(=O)n1-2`, -100% (active).
